The source of these data is PubChem BioAssay (NCATS).

SMILES strings stand for the structures. Results filed as inconclusive are left out. A call without a number means that no potency is given here. Active and inactive are the calls of the source. Calls follow the shape of the dose curve; as a rule, active = well fitted cell-killing curve with a large enough effect; inconclusive = small, poorly fitted or top-dose-only effect; inactive = flat fitted curve, though single readings scatter. Numbered stars: 1 amine (or outer) side, 2 acyl side, 3 side chain; on linkers, the order of the positions; unused ones are H or OH. Bridge positions count the residues as written; N and C are the ends. Square brackets hold non-standard residues; d marks the D form. Peptide text beside a SMILES is read from it. I, II: the chains in the order shown. Actinocin(9to1) = Cc1c2oc3c(C)ccc(C(=O)[*:1])c3nc-2c(C(=O)[*:2])c(N)c1=O; NMeV = CN[C@H](C(=O)O)C(C)C; Sar = CNCC(=O)O
Potency is read from the fitted curve at half-maximal effect.

A short description of one experiment: Cell Viability - LYMP2-018 (AID 985). Also: nearly all actives have a fitted effect of over 50% in size. Particulars: LYMP2-018 lymphoblastoid cells, viability (qHTS); series mostly up to 92.2 µM. The method, boiled down:
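2500 cells/well; 5 hr 37 C; cmpd 24 hr 37 C, complete medium; CellTiter-Glo 30 min RT; luminescence. Tetraoctylammonium bromide positive control. AC50 via Hill fit.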
In the case of `CC(C)(C)CC(C)(C)c1ccc(OCCOCC[N+](C)(C)Cc2ccccc2)cc1`, the Potency was 25.1 µM (active).

`C=C(CC)C(=O)c1ccc(OCC(=O)O)c(Cl)c1Cl`: the Potency was 39.8 µM (active).

In the case of `COC1=CC(=O)C[C@@H](C)[C@]12Oc1c(Cl)c(OC)cc(OC)c1C2=O`, the Potency entry is “inactive”.

In the case of `C=CCc1ccc(O)c(OC)c1`, the Potency entry is “inactive”.

In the case of `CC(=O)Oc1ccc(C(c2ccc(OC(C)=O)cc2)c2ccccn2)cc1`, the Potency result is “inactive”.

For the compound `O=C(O)CCCCC(=O)O`, the Potency entry was “inactive”.

As for `CCCCCCc1ccc(O)cc1O`, the Potency entry was “inactive”.

On to `Nc1ccc(C(=O)O)cc1`, for which the Potency entry was “inactive”.

Consider `COc1cccc2c1C(=O)c1c(O)c3c(c(O)c1C2=O)C[C@@](O)(C(C)=O)C[C@@H]3O[C@H]1C[C@H](N)[C@H](O)[C@H](C)O1`, for which the Potency was 0.158 µM (active).

For the compound `CC(=O)O[C@]1(C(C)=O)CC[C@H]2[C@@H]3C[C@H](C)C4=CC(=O)CC[C@]4(C)[C@H]3CC[C@@]21C`, the Potency is 39.8 µM (active).

`CC(O)C(=O)O` (stereo unspecified): the Potency entry is “inactive”.

`O=c1ccc2ccccc2o1`: the Potency entry was “inactive”.

As to `NC(=NCCCCCCN=C(N)/N=C(\N)Nc1ccc(Cl)cc1)/N=C(\N)Nc1ccc(Cl)cc1`, the Potency was 39.8 µM (active).

On to `O=C1OC(c2ccc(O)cc2)(c2ccc(O)cc2)c2ccccc21`, for which the Potency entry is “inactive”.

With `CC/C(=C(/CC)c1ccc(O)cc1)c1ccc(O)cc1`, the Potency entry is “inactive”.

Take `COc1cccc2c1C(=O)c1c(O)c3c(c(O)c1C2=O)C[C@@](O)(C(=O)CO)C[C@@H]3O[C@H]1C[C@H](N)[C@H](O)[C@H](C)O1`: the Potency is 0.158 µM (active).

Regarding `CN(C)/N=N/c1nc[nH]c1C(N)=O`, the Potency result is “inactive”.

A further experiment is described as follows: Cell Viability - LYMP2-020 (AID 986).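 Also: cells exposed to compound for 24 h at 37 °C; nearly all actives have a fitted effect of over 55% in size.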 Particulars: series mostly up to 92.2 µM. In short, it runs like this: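 qHTS, 2500 cells/well; 5 hr then 24 hr compound exposure, 37 C; CellTiter-Glo luminescence after 30 min RT; ATP decrease taken as cytotoxicity; AC50 via Hill equation; tetraoctylammonium bromide positive control.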
As to `CC(C)(C)CC(C)(C)c1ccc(OCCOCC[N+](C)(C)Cc2ccccc2)cc1`, the Potency was 25.1 µM (active).

As to `C[C@]12CC[C@@H]3c4ccc(O)cc4CC[C@H]3[C@@H]1CC[C@@H]2O`, the Potency entry is “inactive”.

Turning to `COC1=CC(=O)C[C@@H](C)[C@]12Oc1c(Cl)c(OC)cc(OC)c1C2=O`, the Potency entry is “inactive”.

On to `C=CCc1ccc(O)c(OC)c1`, for which the Potency entry is “inactive”.

Regarding `Cc1c2oc3c(C)ccc(C(=O)N[C@@H]4C(=O)N[C@H](C(C)C)C(=O)N5CCC[C@H]5C(=O)N(C)CC(=O)N(C)[C@@H](C(C)C)C(=O)O[C@@H]4C)c3nc-2c(C(=O)N[C@@H]2C(=O)N[C@H](C(C)C)C(=O)N3CCC[C@H]3C(=O)N(C)CC(=O)N(C)[C@@H](C(C)C)C(=O)O[C@@H]2C)c(N)c1=O` (I: T[dV]P[Sar][NMeV] / II: T[dV]P[Sar][NMeV]; ester I:1-I:C, II:1-II:C; linker I:N-II:N via Actinocin(9to1)), the Potency is 0.0063 µM (active).

Take `CC(=O)Oc1ccc(C(c2ccc(OC(C)=O)cc2)c2ccccn2)cc1`: the Potency result is “inactive”.

As for `Oc1ccc(O)cc1`, the Potency is 50.1 µM (active).

Turning to `O=C(O)CCCCC(=O)O`, the Potency entry was “inactive”.

For the compound `CCCCCCc1ccc(O)cc1O`, the Potency entry is “inactive”.

As to `Nc1ccc(C(=O)O)cc1`, the Potency entry is “inactive”.

On to `COc1cccc2c1C(=O)c1c(O)c3c(c(O)c1C2=O)C[C@@](O)(C(C)=O)C[C@@H]3O[C@H]1C[C@H](N)[C@H](O)[C@H](C)O1`, for which the Potency was 0.501 µM (active).

As for `CC(O)C(=O)O` (stereo unspecified), the Potency entry is “inactive”.

`O=c1ccc2ccccc2o1`: the Potency result is “inactive”.

`NC(=NCCCCCCN=C(N)/N=C(\N)Nc1ccc(Cl)cc1)/N=C(\N)Nc1ccc(Cl)cc1`: the Potency was 39.8 µM (active).

Regarding `O=C1OC(c2ccc(O)cc2)(c2ccc(O)cc2)c2ccccc21`, the Potency result was “inactive”.

As to `CC/C(=C(/CC)c1ccc(O)cc1)c1ccc(O)cc1`, the Potency result is “inactive”.

Regarding `COc1cccc2c1C(=O)c1c(O)c3c(c(O)c1C2=O)C[C@@](O)(C(=O)CO)C[C@@H]3O[C@H]1C[C@H](N)[C@H](O)[C@H](C)O1`, the Potency is 0.316 µM (active).

For `Oc1c(Cl)cc(Cl)cc1Sc1cc(Cl)cc(Cl)c1O`, the Potency is 31.6 µM (active).

On to `CN(C)/N=N/c1nc[nH]c1C(N)=O`, for which the Potency result is “inactive”.
